# Laboratory results from PubChem BioAssay (Tox21).
# Unmarked numbers belong to inactive results. Records with an inconclusive call do not appear. Entries that show only a call come without a potency. Calls of active or inactive are those of the source. Unless noted, the call rests on the fitted dose curve; in most records, active means well fitted curve in the direction sought with a large enough effect in the repeat runs; inconclusive means weak or mixed curves; inactive means no such curve, though single readings can be large; an effect the other way counts as inactive or inconclusive.
# Assays:
# [1] = biological target: Thyrotropin receptor (Homo sapiens) (UniProt P16473); assay: qHTS assay to identify small molecule agonists of the thyroid stimulating hormone receptor (TSHR) signaling pathway (AID 1224843; calls by dose curve; further: nearly all actives have a fitted effect of over 45% in size; further: potency means the concentration at half of the fitted maximal effect); details: TSHR-HEK293 cells, cAMP HTRF, agonist mode, 30 min; series mostly up to 92.4 µM
# Sequence of Thyrotropin receptor (Homo sapiens) (P16473 whole entry, looked up): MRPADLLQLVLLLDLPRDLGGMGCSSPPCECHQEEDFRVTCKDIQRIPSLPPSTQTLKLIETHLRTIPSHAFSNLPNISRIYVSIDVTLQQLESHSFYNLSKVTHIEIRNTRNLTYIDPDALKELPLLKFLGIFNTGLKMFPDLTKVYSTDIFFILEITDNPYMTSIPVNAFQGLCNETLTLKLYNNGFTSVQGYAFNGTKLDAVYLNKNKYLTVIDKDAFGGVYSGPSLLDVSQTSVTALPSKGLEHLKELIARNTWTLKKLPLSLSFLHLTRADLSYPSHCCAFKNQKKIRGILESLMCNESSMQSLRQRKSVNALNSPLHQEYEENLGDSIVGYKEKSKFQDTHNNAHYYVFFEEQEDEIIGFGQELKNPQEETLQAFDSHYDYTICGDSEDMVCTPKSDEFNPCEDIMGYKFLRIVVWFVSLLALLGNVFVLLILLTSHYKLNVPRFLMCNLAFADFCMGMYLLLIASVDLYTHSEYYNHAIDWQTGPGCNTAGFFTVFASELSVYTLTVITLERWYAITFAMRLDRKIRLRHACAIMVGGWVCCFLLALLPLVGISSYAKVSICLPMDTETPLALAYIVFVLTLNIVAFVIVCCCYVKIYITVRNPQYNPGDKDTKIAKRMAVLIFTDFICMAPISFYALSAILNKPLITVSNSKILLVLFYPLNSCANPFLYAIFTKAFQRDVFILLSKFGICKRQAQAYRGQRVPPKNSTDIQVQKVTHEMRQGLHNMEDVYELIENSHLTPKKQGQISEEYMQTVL
# Procedure, shortened: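 Agonist activity read as cAMP rise via d2/cryptate HTRF competition, 1 h room-temperature detection, in HEK293 cells expressing TSHR. Fifteen-point titrations, each run in triplicate, with a 30 min room-temperature incubation beforehand.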
# [2] = qHTS assay to identify small molecule agonists of H2AX (AID 1224845; active means well fitted activation curve with a large enough effect in the signal ratio in the repeat runs, not every such curve was filed as active; the % refers to the signal ratio); details: CHO-K1 phospho-H2AX Ser139 HTRF, 3 h; series mostly up to 154 µM
# Procedure, shortened: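 Phospho-H2AX Ser139 measured by HTRF (ex 320 nm; em 665 and 620 nm) after 24 hr antibody incubation. Compounds, 15 concentrations, 0.76% DMSO, were applied to CHO-K1 cells for 3hr at 37C before lysis.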
# [3] = qHTS assay to identify small molecule antagonists of the estrogen related receptor (ERR) signaling pathway from Tox21 library (AID 1224848); details: ERR reporter cell line, luciferase antagonist mode, 18 h; series mostly up to 92.4 µM; further: nearly all actives have a fitted effect of over 50% in size; further: potency means the concentration at half of the fitted maximal effect
# Procedure, shortened: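 Luciferase luminescence (ONE-Glo, 30 min room temperature) was the read-out. Cells of the NTP-supplied ERR line, 2,000 per well, were given 6 h at 37 C before compound addition in DMSO and 18 h exposure at 37 C.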
# [4] = A CellTox Green Cytotoxicity Assay to monitor cytotoxicity in HEK293 cells - 0 hour (AID 1224869); details: CellTox Green fluorescence; series mostly up to 76.8 µM; further: nearly all actives have a fitted effect of over 50% in size
# Procedure, shortened: (§1)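 Dead-cell fluorescence measured kinetically: asymmetric cyanine dye, HEK293, 600 cells/well, 5 h settle, 23 nL cpd/DMSO, 37 C, reads 0–40 h every 8 h.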
# [5] = A CellTox Green Cytotoxicity Assay to monitor cytotoxicity in HEK293 cells - 24 hour (AID 1224875); details: CellTox Green fluorescence; series mostly up to 76.8 µM; further: nearly all actives have a fitted effect of over 45% in size
# Procedure, shortened: as §1
# [6] = qHTS assay to identify small molecule agonists of the hypoxia (HIF-1) signaling pathway (AID 1224846; active means well fitted activation curve with a large enough effect in the signal ratio in the repeat runs, not every such curve was filed as active; the % refers to the signal ratio); details: HRE-bla ME-180 cells, beta-lactamase ratio, 17 h; series mostly up to 76.8 µM
# Procedure, shortened: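 Agonist mode reporter screen. ME-180 cells stably expressing bla under HRE control received test compounds in DMSO for 17 hrs (37C, 5% CO2), and beta-lactamase activity was then detected with the CCF4-AM FRET substrate.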
# [7] = qHTS assay to identify small molecule agonists of the estrogen related receptor (ERR) signaling pathway from Tox21 library (AID 1224849; calls by dose curve; further: nearly all actives have a fitted effect of over 15% in size); details: ERR reporter cell line, ONE-Glo luciferase, 18 h; at 92.4 µM (top of the series) unless noted
# Procedure, shortened: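 Quantitative HTS in agonist format: NTP ERR cell line, compounds transferred in DMSO after 6 h plating, 18 h incubation at 37 C, ONE-Glo luminescence endpoint.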
# [8] = qHTS RealTime-Glo MT Cell Viability Assay in HepG2 cells - 24 hour (AID 1224867); details: RealTime-Glo luminescence; series mostly up to 76.8 µM; further: nearly all actives have a fitted effect of over 50% in size
# Procedure, shortened: (§2)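 qHTS, HepG2, 600 cells/well, RealTime-Glo (NanoLuc + prosubstrate) added with cells; 5 h preincubation; DMSO compound addition; 37 C; luminescence at 0/8/16/24/32/40 h.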
# [9] = qHTS RealTime-Glo MT Cell Viability Assay in HEK293 cells - 32 hour (AID 1224868); details: RealTime-Glo luminescence; series mostly up to 76.8 µM; further: top concentration of the series differs between compounds; nearly all actives have a fitted effect of over 50% in size
# Procedure, shortened: (§3)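 Assay medium contained NanoLuc luciferase plus cell-permeant prosubstrate, added with HEK293 cells at 600 cells/well. After 5 h at 37 C/5% CO2 compounds were added; plates stayed at 37 C for 40 h with serial luminescence reads.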
# [10] = qHTS RealTime-Glo MT Cell Viability Assay in HepG2 cells - 40 hour (AID 1224870); details: RealTime-Glo luminescence; series mostly up to 76.8 µM; further: nearly all actives have a fitted effect of over 50% in size
# Procedure, shortened: (§4)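 Real-time viability: cells seeded at 600 per well together with NanoLuc and cell-permeant prosubstrate, compounds added after 5 h incubation. Luminescence tracked at 0, 8, 16, 24, 32 and 40 h of exposure.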
# [11] = A CellTox Green Cytotoxicity Assay to monitor cytotoxicity in HEK293 cells - 40 hour (AID 1224871); details: CellTox Green fluorescence; series mostly up to 76.8 µM; further: nearly all actives have a fitted effect of over 45% in size
# Procedure, shortened: as §1
# [12] = qHTS RealTime-Glo MT Cell Viability Assay in HEK293 cells - 16 hour (AID 1224872); details: RealTime-Glo luminescence; series mostly up to 76.8 µM; further: nearly all actives have a fitted effect of over 50% in size; further: potency means the concentration at half of the fitted maximal effect
# Procedure, shortened: as §3
# [13] = qHTS RealTime-Glo MT Cell Viability Assay in HepG2 cells - 8 hour (AID 1224873); details: RealTime-Glo luminescence; series mostly up to 76.8 µM; further: nearly all actives have a fitted effect of over 55% in size
# Procedure, shortened: as §4
# [14] = qHTS RealTime-Glo MT Cell Viability Assay in HEK293 cells - 40 hour (AID 1224874); details: RealTime-Glo luminescence; max response: active compounds read low; further: nearly all actives have a fitted effect of over 50% in size; further: potency means the concentration at half of the fitted maximal effect
# Procedure, shortened: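 600 HEK293 cells per well, dispensed already mixed with RealTime-Glo MT reagents. Compound dosing came 5 h later. The same wells were read for luminescence at 0, 8, 16, 24, 32 and 40 h of exposure at 37 C.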
# [15] = A CellTox Green Cytotoxicity Assay to monitor cytotoxicity in HepG2 cells - 16 hour (AID 1224876); details: CellTox Green fluorescence; series mostly up to 76.8 µM; further: nearly all actives have a fitted effect of over 45% in size
# Procedure, shortened: (§5)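 First, HepG2 cells (600/well) mixed with reagent were plated; second, after 5 h at 37 C they received compounds via pintool; third, fluorescence was measured at 0 h through 40 h at 8 h intervals.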
# [16] = qHTS RealTime-Glo MT Cell Viability Assay in HepG2 cells - 32 hour (AID 1224877); details: RealTime-Glo luminescence; series mostly up to 76.8 µM; further: nearly all actives have a fitted effect of over 55% in size
# Procedure, shortened: as §2
# [17] = A CellTox Green Cytotoxicity Assay to monitor cytotoxicity in HepG2 cells - 24 hour (AID 1224878); details: CellTox Green fluorescence; series mostly up to 76.8 µM; further: nearly all actives have a fitted effect of over 45% in size
# Procedure, shortened: as §5
# [18] = A CellTox Green Cytotoxicity Assay to monitor cytotoxicity in HepG2 cells - 40 hour (AID 1224879); details: CellTox Green fluorescence; series mostly up to 76.8 µM; further: nearly all actives have a fitted effect of over 40% in size
# Procedure, shortened: as §5
# [19] = qHTS assay to identify small molecule agonists of H2AX - cell viability counter screen (AID 1224847; calls by dose curve;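 further: wild-type CHO-K1 cells; top concentration of the series differs between compounds; nearly all actives have a fitted effect of over 30% in size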); details: CHO-K1 viability, CellTiter-Glo luminescence, 3 h; series mostly up to 154 µM
# Procedure, shortened: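 CHO-K1 wt, 1000 cells/well, o/n 37C; cpds 15 conc, 3 h 37C, 0.76% DMSO; CellTiter-Glo, 30 min RT, luminescence.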
SMILES,Potency [1],Potency [2],Potency [3],Potency [4],Potency [5],outcome [6],"activity change, positive = activation [7]",Potency [8],Potency [9],Potency [10],Potency [11],Potency [12],Potency [13],max response [14] [%],Potency [15],Potency [16],Potency [17],Potency [18],Potency [19],Potency [14]
O=[N+]([O-])C(Br)(CO)CO,30.6 µM (active),inactive,inactive,inactive,inactive,,,,,,,,,,,,,,,
C[C@@H]1CC[C@H]2[C@@H](C)C(=O)O[C@@H]3O[C@@]4(C)CC[C@@H]1[C@]32OO4,inactive,,0.944 µM (active),inactive,inactive,inactive,-38.3% [at 42.5 µM],inactive,inactive,inactive,inactive,inactive,inactive,-5.45,inactive,inactive,inactive,inactive,,
CCCCCCCCOC(=O)c1ccc(C(=O)OCCCCCCCC)c(C(=O)OCCCCCCCC)c1,inactive,inactive,,inactive,inactive,inactive,,inactive,inactive,inactive,inactive,inactive,inactive,-3.25,inactive,inactive,inactive,inactive,,
C=CCC1([C@H](C)CCC)C(=O)NC(=O)NC1=O,inactive,inactive,,inactive,inactive,,,inactive,inactive,inactive,inactive,inactive,inactive,-11.9,inactive,,inactive,inactive,inactive,
CCCC(=O)Cl,inactive,inactive,,inactive,inactive,inactive,,inactive,inactive,inactive,inactive,inactive,inactive,17,inactive,inactive,inactive,inactive,,
OC(c1ccc(Cl)cc1)(c1ccc(Cl)cc1)c1cccnc1,30.6 µM (active),inactive,48.6 µM (active),inactive,inactive,,-55.6%,,,,inactive,38.9 µM (active),,,inactive,,inactive,inactive,,38.9 µM (active)
CC(=O)CCC(C)=O,inactive,inactive,,inactive,inactive,,,inactive,inactive,inactive,inactive,inactive,inactive,11.7,inactive,,inactive,,inactive,
